Rows were chosen to be rich in hits. Some 6.8% of all compounds tested hit in one or more screens of this group.
TSG101-PTAP inh = blocks PTAP/TSG101 interaction to inhibit HIV-1 budding. Q99816. Fluorescence polarization, FITC-PTAP peptide / Tsg101 binding. Potency, µM (titrated, usually from 115 µM), for inactives: at the highest dose activity change, negative = inhibition, hits mostly inhibitors. 340,000 tested, under 10 active. AID 493005; active = well fitted inhibition curve with a large enough effect in the main read-out, with a control signal flat, not every such curve was filed as active; inconclusive = small, poorly fitted or top-dose-only effect, or effect the other way, or a change in a side signal; inactive = no such curve, though single readings can be large or run the other way; note: % of control where 0% means no effect
Target sequence (Q99816 whole entry, looked up): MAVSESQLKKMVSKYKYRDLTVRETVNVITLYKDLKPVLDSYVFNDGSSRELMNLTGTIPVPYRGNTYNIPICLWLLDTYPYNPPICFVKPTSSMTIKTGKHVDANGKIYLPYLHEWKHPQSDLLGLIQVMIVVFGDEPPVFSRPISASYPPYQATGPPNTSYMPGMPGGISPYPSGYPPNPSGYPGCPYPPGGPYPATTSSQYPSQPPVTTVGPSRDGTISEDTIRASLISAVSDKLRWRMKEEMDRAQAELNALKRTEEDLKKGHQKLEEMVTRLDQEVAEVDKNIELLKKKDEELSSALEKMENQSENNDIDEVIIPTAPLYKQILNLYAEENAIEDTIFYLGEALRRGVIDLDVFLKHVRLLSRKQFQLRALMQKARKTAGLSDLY
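Fluorescence polarization binding of Tsg101 binding domain (10 uM final) to FITC-labeled PTAP peptide (50 nM final) in HEPES pH 7.5 buffer with NaCl, Tween 20, EDTA, TCEP. Compounds added before peptide; binding 20 min at RT.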
MCF10A rereplic = induces DNA re-replication in MCF 10a normal breast cells | MCF 10A DNA re-replication, Hoechst nuclear intensity, 48 h | Potency, µM (top dose mostly 46.1 µM), for inactives: top-dose activity, positive = re-replication, hits mostly activators | hit rate 2.9% among 350,000 | AID 624296; note: % of control where 0% means no effect; nearly all actives have a fitted effect of over 50% in size
PINK1 expr mod = modulators of PINK1 expression; PINK1 immunofluorescence, high-content cytometry, 24 h; Potency, µM (titrated, usually from 76.6 µM), inactives show at the highest dose activation (PINK1 increase), usual class: activators; hit rate 0.2% among 410,000; active = well fitted activation curve with a large enough effect; inconclusive = small, poorly fitted or top-dose-only effect; cell line not stated here; note: % of control where 0% means no effect; nearly all actives have a fitted effect of over 65% in size
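Compound titrations (5 concentrations, 24 h) on a stable cell line; DMSO and CCCP controls. Endpoint: fixed-cell PINK1 immunofluorescence with mitochondrial, cell and nuclear markers, scanned by microplate cytometer.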
SW480 rereplic = inducers of DNA re-replication in SW480 colon cancer cells. SW480 DNA re-replication, Hoechst DNA content imaging, 48 h. Potency, µM (doses to about 46.1 µM), for inactives: at the highest dose re-replication activation, actives largely listed as activators. hit rate 1.8% among 340,000; note: % of control where 0% means no effect; nearly all actives have a fitted effect of over 55% in size
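Cells (250 per well) received 23 nL compound or DMSO by pin tool and were kept 48 hr at 37 C, 5% CO2. Nuclei were then stained with Hoechst for 40 min and scanned for DNA content.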
KB-V1 cytotox = KB-V1 MDR subline cytotoxicity; KB-V1 MDR cells viability, CellTiter-Glo, 72 h; Potency, µM (series often up to 46.1 µM), usual class: cytotoxic; hit rate 3.4% among 400,000; note: % is set by controls: 0 for no effect and ±100 for the full control effect; nearly all actives have a fitted effect of over 60% in size
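Cytotoxicity via CellTiter-Glo luminescence after 72 h compound exposure at 37 degrees C. Cells: drug-selected KB-V1 line, DMEM phenol-red free plus 10% FBS. Compounds tested at multiple concentrations; normalized data fitted to concentration-effect curves.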
KB-3-1 tox = KB-3-1 parental cell cytotoxicity | KB-3-1 viability, CellTiter-Glo ATP luminescence, 72 h | Potency, µM (series often up to 46.1 µM), hits mostly cytotoxic | hit rate 1.4% among 400,000; note: % is set by controls: 0 for no effect and ±100 for the full control effect; nearly all actives have a fitted effect of over 60% in size
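Using CellTiter-Glo luminescence, growth of non-resistant KB-3-1 adenocarcinoma cells is assessed 72 h after pin-tool compound addition at 37 °C. Normalized responses across the concentration series yield fitted curves.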
* marks the source's active call; other numbers are inactive results; i = inactive; u = inconclusive; x = no result shown; [ ] = remark or other dose. Unless noted, calls come from the whole dose curve; as a rule, active = well fitted curve in the direction sought with a large enough effect; inconclusive = small, poorly fitted or top-dose-only effect, or another doubt; inactive = no such curve, though single readings can be large; an effect the other way counts as inactive or inconclusive. Potency is the fitted concentration of half-maximal effect.

SMILES | TSG101-PTAP inh | MCF10A rereplic | PINK1 expr mod | SW480 rereplic | KB-V1 cytotox | KB-3-1 tox
COc1ccc2c(c1)C=C(CN1CCC(CO)(CCc3ccccc3)CC1)CO2 | 2% | u | 5% | u | u | i
O=C(O)C1=C[C@H](c2csc3ccccc23)C[C@H](OCc2ccc(CO)cc2)O1 | -3% | 9% | 2% | -1% | i | i
COc1cccc(/C=N/n2c(-c3cc(C)[nH]n3)n[nH]c2=S)c1OC | -1% | -1% | 5% | -4% | i | i
O=S(=O)(c1ccccc1)c1nc(-c2ccc(F)cc2)oc1NCC1CCCO1 (stereo not given) | -4% | 4% | 2% | -1% | 3.7µM* | i
O=C1NC(Cc2ccccc2)c2nc3cc(F)ccc3c(=O)n2-c2cc3ccccc3cc21 (stereo not given) | x | x | 7% | x | u | u
S=C(NCc1cccs1)Nc1cc(Cl)cc(Cl)c1 | -5% | 23µM* | u | u | u | u
CCn1c(-c2csc3ccccc23)n[nH]c1=S | -3% | 1% | 0% | -3% | 7.3µM* | 18µM*
O=c1c2ccccc2nc(COc2ccccc2)n1/N=C/c1cn[nH]c1-c1ccccc1 | 0% | u | 22% | -3% | 21µM* | i
COc1ccc(C(=O)N2CCN(S(=O)(=O)c3ccc4c(c3)OCCO4)CC2)cc1 | x | x | -1% | x | i | i
CC(C)Oc1ccc(CN=C(N)N=C(N)N)cc1Cl | 0% | 16% | 2% | 21% | i | u
COc1ccccc1N1CCN(c2nc(CNC(=O)c3ccc4c(c3)OCO4)nc3ccccc23)CC1 | x | x | -1% | x | x | x
CCOC(=O)c1cc(-c2ccccc2)n(CCCC(=O)Nc2cc(C)ccc2OC)c1C | x | x | -1% | x | i | i
CCc1cc(C(=O)N2CCc3c([nH]c4ccccc34)C2c2ccc(OC)cc2F)no1 (stereo not given) | -9% | u | 0% | u | u | 5.8µM*
N#Cc1sc2nc(-c3ccccc3)cc(C(F)(F)F)c2c1N | -19% | 4% | 11µM* | 2.9µM* | i | i
COc1cccc(NS(=O)(=O)c2ccc3c(c2)CCCN3C(C)=O)c1 | -9% | u | 5%[38.3 µM] | u | 21µM* | i
CCOc1ccccc1CNC(=O)c1cccc(NC(=O)c2nsc3ccccc23)c1 | x | x | -1% | x | i | i
CN(C)c1ccc(/C=C/c2ccnc3c(Cl)cccc23)cc1 | x | x | x | x | u | 16µM*
Cc1ccc(S(=O)(=O)Cc2ccc(C(=O)N3CCN(c4cc(C)ccc4C)CC3)o2)cc1 | 3% | u | u | 2% | 18µM* | u
Cc1cccc(CNC(=O)c2cnn(-c3nccc(-c4cccs4)n3)c2C2CC2)n1 | x | x | -1% | x | x | x
Cc1cccc(NC(=O)Cn2c(=O)oc3cc(S(=O)(=O)N4CCCCCC4)ccc32)c1 | x | x | 4% | x | x | x
CCOc1ccc2c(c1)/C(=C(\C(Cl)=C(Cl)Cl)[N+](=O)[O-])N2 | u | -3% | 0% | u | i | u
Cc1ccc(N(C(=O)Cc2c[nH]c3ccccc23)C(C(=O)NC2CCCCC2)c2ccco2)cc1 (stereo not given) | -3% | u | 9% | u | 16µM* | u
COc1ncc2nc(-c3cn(C)c4ccccc34)c(=O)n(CCC#N)c2n1 | x | x | 7% | x | x | x
CC[C@@H]1C(c2ccccc2)=NN(c2ccccc2)[C@H]1C(=O)N1CCOC1=O | 4% | 23µM* | 4% | 10% | i | i
CC1C/C(=N\Nc2ccc(S(N)(=O)=O)cc2[N+](=O)[O-])CC(C)(C)C1 (stereo not given) | 0% | 21µM* | -2% | 10% | i | i
SMILES | TSG101-PTAP inh | MCF10A rereplic | PINK1 expr mod | SW480 rereplic | KB-V1 cytotox | KB-3-1 tox
O=C(NC(=S)Nc1cc([N+](=O)[O-])ccc1O)c1ccc2c(c1)OCO2 | 1% | 13µM* | 1% | u | u | i
N#C/C(=C/c1ccc(N2CCCCCC2)o1)c1cccc(F)c1 | u | u | 8.9µM* | u | 15µM* | i
COc1ccc(NC(=O)c2nc(SC)ncc2Cl)cc1 | -2% | 7% | 1% | -7% | i | i
Cc1ccc2cc(C#N)c(N3CCCN(C(=O)C4CCCO4)CC3)nc2c1C (stereo not given) | -3% | 21µM* | 1% | 19% | u | i
O=C(N1CCN(c2cccc(Cl)c2)CC1)C1(c2cccs2)CCOCC1 | -3% | 8% | 0% | -189% | 4.6µM* | u
O=C(Cn1ncc(Cl)c(Cl)c1=O)NC1CCS(=O)(=O)C1 (stereo not given) | -3% | u | 12% | u | i | i
CCC1CN(Cc2cn[nH]c2-c2ccc(OC)cc2)Cc2cc(OC)ccc2O1 (stereo not given) | x | x | 6% | x | x | x
CN(Cc1ccccc1)C(=S)Nc1ccc(OC(F)F)cc1 | -2% | -3% | -2% | -5% | 15µM* | i
O=C(CNC(=S)N(Cc1ccccc1)Cc1ccccc1F)NCc1ccccc1 | -1% | u | 24% | -1% | u | i
COCC(C)N=C1NN=C(c2ccc(NC(C)=O)cc2)CS1 (stereo not given) | -2% | 5.8µM* | -1% | u | i | i
COc1ccc(Nc2nc(-c3sc(C)nc3C)cs2)c(OC)c1 | 0% | u | -2% | 21µM* | u | 7.3µM*
Cc1cc(C)c2nc(/N=C(\N)NC(=O)Nc3ccccc3)nc(C)c2c1 | -5% | 21µM* | u | 9.2µM* | u | i
CC(C)CN1CC[C@@]2(CCCN(C(=O)c3cccc(F)c3)C2)C1 | x | x | 1% | x | x | x
CCOc1ccc(-n2cc(C(=O)NCc3ccco3)c3cc(OC)c(OC)cc3c2=O)cc1 | -2% | u | 4% | 11% | i | 0.52µM*
O=C1OCCN1C(=O)[C@H]1[C@H](c2ccc(F)cc2)C(c2ccc(F)cc2)=NN1c1ccccc1 | 0% | 5.8µM* | -1% | 18µM* | i | i
Cc1cccc(C(=O)NCC(=O)N2CCN(c3ccccn3)CC2)c1 | -11% | 2% | 0% | -7% | 21µM* | i
COc1ccccc1NC(=O)Cc1csc(NC(=S)Nc2ccc(C)cc2)n1 | -10% | u | -7%[38.3 µM] | 21µM* | 10µM* | u
COc1cc(Cl)c(C)cc1N1C(=O)[C@@H]2C[C@H]1CN2Cc1ccccn1 | x | x | 1% | x | x | x
